According to PubChem BioAssay AID1745848 (National Center for Advancing Translational Sciences (NCATS), 2022):
The campaign covered roughly 2,100 compounds. About 940 (45%) were called active. Inconclusive results (about 48%) are left out. The call rests on the fitted dose curve; in most records, active means well fitted inhibition curve with a large enough effect; inconclusive means small, poorly fitted or top-dose-only effect; inactive means no such curve, though single readings can be large or run the other way. So high a share suggests a set chosen from earlier hits. The list shows a part of the results.

Assay: Confirmatory qHTS for Inhibitors of ATXN expression; further: nearly all actives have a fitted effect of over 65% in size;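 on activity change, negative = inhibition: 0% = DMSO vehicle wells and -100% = medium-only wells without cells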
Conditions: ATXN2-luciferase reporter cells, luminescence, 24 h; series mostly up to 11.5 µM; activity change, negative = inhibition: at the top concentration
Procedure, shortened: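 A titration, incubated 24 h with reporter cells expressing ATXN2-luciferase. Luminescence (SteadyGlo) gives ATXN2 expression, multiplexed GF-AFC fluorescence gives viability; normalised to DMSO and medium-only wells.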
Potency means the concentration at half of the fitted maximal effect.

Row | SMILES | activity change, negative = inhibition | Potency
1 | CC1(C)Cc2c(c(N3CCOCC3)nc3sc4c(NN)ncnc4c23)CS1 | – | 8.91 µM (active)
2 | CC(C)C1Cc2c(sc3[nH]c(=S)n(Cc4ccccc4)c(=O)c23)CO1 (stereo unspecified) | – | 12.6 µM (active)
3 | O=C(CCCC(=O)Nc1cccc(Br)c1)N/N=C/c1cc([N+](=O)[O-])ccc1O | – | 3.16 µM (active)
4 | O=C(N/N=C(\Cc1ncc[nH]1)c1ccccc1)c1ccncc1 | – | 10 µM (active)
5 | O=C(N/N=C/c1ccc(O)cc1O)c1ccc(CN2C(=O)c3cccc4cccc2c34)cc1 | – | 2 µM (active)
6 | O=C(N/N=C/c1cc([N+](=O)[O-])ccc1O)c1cccc2cc[nH]c12 | – | 3.16 µM (active)
7 | N#C/C(=C\c1ccc([N+](=O)[O-])o1)c1nc2ccccc2[nH]1 | – | 3.55 µM (active)
8 | CC(C)C[C@H](N)c1cn([C@@H](CCCCN)C(=O)N2CCNCC2)nn1 | -10.6% (inactive) | –
9 | CCCc1nc2c(c(=O)c3ccccc3n2C)c(=O)n1C1CCCCCC1 | – | 14.1 µM (active)
10 | CC(C)CC(NC(=O)c1ccc(Cl)cc1)C(=O)OCC(=O)c1ccc2c(c1)NC(=O)CO2 (stereo unspecified) | – | 28.2 µM (active)
11 | COc1ccc(C(=O)c2sc(Nc3ccccc3)nc2N)cc1OC | – | 28.2 µM (active)
12 | CCN(CC)S(=O)(=O)c1cccc(NC(=O)Nc2cccc(C(F)(F)F)c2)c1 | – | 1.78 µM (active)
13 | CCc1sc(C(=O)Nc2nc(-c3ccccn3)cs2)cc1C | – | 8.91 µM (active)
14 | Cc1nnc(N/N=C/c2ccccn2)[nH]c1=O | – | 1.41 µM (active)
15 | COc1cc(OC)c(OC)cc1/C=C1\CC(C)C/C(=C\c2cc(OC)c(OC)cc2OC)C1=O (stereo unspecified) | – | 14.1 µM (active)
16 | CCN1CCN(c2ccc(S(=O)(=O)N3CCCCC3)cc2NC(=O)c2ccc([N+](=O)[O-])s2)CC1 | – | 3.16 µM (active)
17 | COc1cccc(/C=N/NC(=O)c2nc(-c3ccccc3)cc(-c3ccccc3)n2)c1O | – | 1 µM (active)
18 | CC(Nc1ccccc1CO)C(=O)Nc1cccc(Cl)c1Cl (stereo unspecified) | – | 2.24 µM (active)
19 | CCN(CC)c1ccc(/C=N/NC(=O)CNC(=O)C2COc3ccccc3O2)c(O)c1 (stereo unspecified) | – | 0.251 µM (active)

Row | SMILES | activity change, negative = inhibition | Potency
20 | CC(Oc1ccc(F)cc1)C(=O)Nc1nc(-c2ccccn2)cs1 (stereo unspecified) | – | 2.24 µM (active)
21 | Cc1cccc2sc(NNC(=O)c3ccc(S(=O)(=O)N4CC(C)CC(C)C4)cc3)nc12 (stereo unspecified) | – | 2 µM (active)
22 | CCC(=O)NC(c1cc(Cl)c2cccnc2c1O)C(C)C (stereo unspecified) | – | 2.82 µM (active)
23 | C=CCOC(=O)C1=C[C@@H](c2ccc3c(c2)OCO3)C[C@@H](OCCCCO)O1 | -7.67% [at 57.5 µM] (inactive) | –
24 | COc1ccc(C(=O)N/N=C/c2cc(Br)ccc2O)cc1OC | – | 3.16 µM (active)
25 | O=C(N/N=C/c1c(O)n(Cc2ccccc2)c(=O)c2ccccc12)c1cccnc1 | – | 15.8 µM (active)
26 | COc1ccc(/C=N/Nc2cc(N3CCCC3)nc(N3CCCC3)n2)cc1 | – | 3.16 µM (active)
27 | O=S(=O)(c1ccccc1)N1CCN(c2ccnc3cc(Cl)ccc23)CC1 | – | 25.1 µM (active)
28 | Cc1ccnc(N2C(=O)c3cccc4c([N+](=O)[O-])ccc(c34)C2=O)c1 | – | 28.2 µM (active)
29 | COc1ccc(-c2noc(CCCC(=O)NC3CCCC3)n2)cc1 | – | 8.91 µM (active)
30 | COc1ccc(Cc2nnc(N/N=C/c3ccc(O)cc3)[nH]c2=O)cc1OC | – | 0.631 µM (active)
31 | CC1(C(=O)N/N=C/c2ccc([N+](=O)[O-])o2)CC1(Br)Br (stereo unspecified) | – | 22.4 µM (active)
32 | CC(=O)c1cccc(-c2csc3ncnc(Sc4nnnn4C)c23)c1 | – | 11.2 µM (active)
33 | COc1cccc2c1C1COC3C4CC(C(=O)O)C(C(C2)N13)N4C (stereo unspecified) | – | 10 µM (active)
34 | COCCNc1nc(-c2cc(C)n(CCc3ccc(OC)cc3)c2C)cs1 | -16.2% [at 57.5 µM] (inactive) | –
35 | COc1ccccc1NCC(=O)N/N=C/c1c(O)ccc2ccccc12 | – | 3.16 µM (active)
36 | Cc1cc2nc(-c3nnnn3Cc3ccccc3)c(=O)[nH]c2cc1C | -0.827% (inactive) | –
37 | O=C(Nc1ccc(NC(=O)c2ccco2)cc1)c1ccc2c(c1)OCCO2 | – | 14.1 µM (active)
38 | Cn1c(/C=C/c2ccc(Cl)cc2)c([N+](=O)[O-])c(=O)n(C)c1=O | – | 22.4 µM (active)

Row | SMILES | activity change, negative = inhibition | Potency
39 | CC(=NNC(=O)c1ccncc1)c1ccc2ccccc2c1O | – | 1.12 µM (active)
40 | CCCCC(=O)NC(c1ccccc1OC)c1ccc2cccnc2c1O (stereo unspecified) | – | 2 µM (active)
41 | CCOC(=O)c1c(NC(=O)/C=C/C(=O)O)sc(C)c1-c1ccc(Cl)cc1 | – | 25.1 µM (active)
42 | Cc1nc2c(OCc3cc(Cl)cc(Cl)c3)cccn2c1N(C)C(=O)CCC1CCCC1 | – | 22.4 µM (active)
43 | O=C(CNc1ccccc1)N/N=C/c1c(O)ccc2ccccc12 | – | 0.562 µM (active)
44 | CCN(CC)CCn1c2ccccc2c2cnc(N)c(C#N)c21 | – | 1.58 µM (active)
45 | COc1cc([N+](=O)[O-])cc(/C=N/NC(=O)c2ccc(NC(=O)c3ccc(C)cc3)cc2)c1O | – | 1.41 µM (active)
46 | CCCCOc1ccc(NC2=NC3(CCCC3)N=C(N)N2)cc1 | -18% [at 57.5 µM] (inactive) | –
47 | O=C(CN1CCOCC1)N/N=C/c1c(O)ccc2ccccc12 | – | 7.08 µM (active)
48 | O=C(CC1NCCc2ccccc21)Nc1ccc(Cl)cc1 (stereo unspecified) | 7.55% (inactive) | –
49 | Cc1cccc(C2=NN(c3ccccc3)[C@H](CO)[C@H]2c2ccc(Cl)cc2)c1 | -19.7% (inactive) | –
50 | Cc1ccc(/C=C2\SC(=S)N(CCCC(=O)Nc3cccnc3)C2=O)cc1 | – | 2.24 µM (active)
51 | NS(=O)(=O)c1ccc(CCNC(=O)COC(=O)/C=C/c2cc(Br)ccc2F)cc1 | -3.85% (inactive) | –
52 | CCOC(=O)N1CCN(c2ncnc3c2[nH]c2ccc(F)cc23)CC1 | – | 8.91 µM (active)
53 | NC(COCc1ccccc1)c1csc(Nc2ccc(C(F)(F)F)cn2)n1 (stereo unspecified) | – | 31.6 µM (active)
54 | Cc1ccc(N=Nc2ccc(O)c3ncccc23)cc1 | – | 3.16 µM (active)
55 | Cc1[nH]c(=O)c(C(=O)/C=C/c2ccccc2)c2c1CCCC2 | – | 7.94 µM (active)
56 | CC(=O)c1cccc(NC(=O)C2Cc3c(-c4cccc(C(C)=O)c4)ccnc3O2)c1 (stereo unspecified) | -14.3% (inactive) | –
